The supplement of paper PMC6555819

Legend:
Assay in all cases: PBM binding z-score (relative to random genomic background probes); higher = stronger binding; sequences stand for … in GC…GCGATTGACAGCGTAGAATGAAGG
[1] = tested on: FXR:RXRa (NR concentration 270 nM, RXRa partner concentration 90 nM)
How it was run: (§1)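 On custom Agilent 4×180K arrays, double-stranded probes with 34-nt variable regions carried direct-repeat seeds, single-nucleotide variants, half-site ablations or random human genomic background. Ligand-free nuclear receptor dimers were applied for 1 h, and binding was read with antibodies against each partner (one per run). Binding z-scores come from regression-normalized fluorescence, with the random background probes as reference.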

[2] = tested on: LXRa:RXRa (NR concentration 270 nM, RXRa partner concentration 90 nM)
How it was run: as §1

[3] = tested on: LXRa homodimer (NR concentration 270 nM)
How it was run: as §1

[4] = tested on: LXRb:RXRa (NR concentration 270 nM, RXRa partner concentration 90 nM)
How it was run: as §1

[5] = tested on: LXRb homodimer (NR concentration 270 nM)
How it was run: as §1

[6] = tested on: PPARa:RXRa (NR concentration 270 nM, RXRa partner concentration 90 nM)
How it was run: as §1

[7] = tested on: PPARg:RXRa (NR concentration 180 nM, RXRa partner concentration 90 nM)
How it was run: as §1

[8] = tested on: PPARg:RXRa 270nM:90nM, anti-RXR (NR concentration 270 nM, RXRa partner concentration 90 nM)
How it was run: as §1

[9] = tested on: PPARg:RXRa 30nM:10nM, anti-RXR (NR concentration 30 nM, RXRa partner concentration 10 nM)
How it was run: as §1

[10] = tested on: PPARg:RXRa 90nM:30nM, anti-RXR (NR concentration 90 nM, RXRa partner concentration 30 nM)
How it was run: as §1

[11] = tested on: PPARg:RXRa DBDmut IVT, anti-RXR (DBD mutation: RXRa K156A/R161A, NR concentration 270 nM, RXRa partner concentration 90 nM)
How it was run: as §1

[12] = tested on: PPARg:RXRa IVT, anti-PPARg (NR concentration 270 nM, RXRa partner concentration 90 nM)
How it was run: as §1

[13] = tested on: PPARg DBDmut:RXRa IVT, anti-PPARg (DBD mutation: PPARg1 K132A/R137A, NR concentration 270 nM, RXRa partner concentration 90 nM)
How it was run: as §1

[14] = tested on: PPARg DBDmut IVT, anti-PPARg (DBD mutation: PPARg1 K132A/R137A, NR concentration 270 nM)
How it was run: as §1

[15] = tested on: PPARg homodimer (NR concentration 180 nM)
How it was run: as §1

[16] = tested on: PXR:RXRa (NR concentration 270 nM, RXRa partner concentration 90 nM)
How it was run: as §1

[17] = tested on: PXR homodimer (NR concentration 270 nM)
How it was run: as §1

[18] = tested on: RARa:RXR (NR concentration 270 nM, RXRa partner concentration 90 nM)
How it was run: as §1

[19] = tested on: RARa homodimer (NR concentration 270 nM)
How it was run: as §1

[20] = tested on: RARb:RXRa (NR concentration 270 nM, RXRa partner concentration 90 nM)
How it was run: as §1

Sequence	PBM binding z-score [1]	PBM binding z-score [2]	PBM binding z-score [3]	PBM binding z-score [4]	PBM binding z-score [5]	PBM binding z-score [6]	PBM binding z-score [7]	PBM binding z-score [8]	PBM binding z-score [9]	PBM binding z-score [10]	PBM binding z-score [11]	PBM binding z-score [12]	PBM binding z-score [13]	PBM binding z-score [14]	PBM binding z-score [15]	PBM binding z-score [16]	PBM binding z-score [17]	PBM binding z-score [18]	PBM binding z-score [19]	PBM binding z-score [20]
GTACCAAGCTGAATAGGTCGTTGATGAGTAGGCG	-0.533	-0.288	-0.35	-0.237	-1.03	0.192	0.271	0.0324	-0.305	-0.334	-0.646	-0.114	-1.16	-0.822	-1.1	-0.255	-0.471	0.235	-0.336	0.0822
TCATATCGGTAAAGGTGAAAGTCGAACGATATGA	0.139	1.31	-0.173	1.35	-0.304	2.77	1.89	3.12	3.8	3.48	1.56	2.05	0.818	0.266	0.769	0.507	-0.566	1.62	0.00667	1.98
AATATTAGTTGAGACGAGGGCAACCGATAGGTTG	0.383	0.45	0.595	0.306	0.174	0.507	0.897	0.51	0.0399	0.408	0.326	0.882	0.648	0.786	1.36	1.71	1.48	1.4	2.43	1.26
TGAATGAGGTTATAAGATGAGGGAACGTTGCAAA	1.51	1.28	-0.0389	1.09	0.338	2.36	1.1	1.61	1.03	1.43	1.09	1.5	0.967	0.169	0.684	0.72	-0.291	1.49	0.262	1.19
ATACCAAGGTGATCGTGTGGTCGTTGATACTAAC	0.493	0.0735	-0.0332	0.23	-0.176	0.206	0.285	0.406	-0.115	-0.212	0.658	0.953	0.0763	0.561	0.519	0.0212	-0.0663	0.0038	0.00751	0.737
CCTAGCAGGCCAGGGTCACTCCAGCATTTCGCTT	1.55	1.25	-0.465	1.65	-0.731	2.73	0.332	1.25	-0.559	0.667	0.422	1.18	-1.53	-1.63	1.15	2.12	-0.229	2.93	0.279	2.47
ATATGTAGGTTAAGGGGCATTCAGGTTGGTTCGC	1.42	2	1.15	2.75	1.48	5.25	9.21	8.26	8.39	9.63	7.2	7.11	2.3	1.88	2.29	2.12	1.83	1.92	1.47	1.78
TCGAGTAGGTTACGAATGGGGCATTCAGCTTTCT	0.143	0.677	-0.52	0.42	-0.693	0.834	0.32	0.972	0.971	0.914	3.5	2.62	-0.724	-1.15	-0.342	-0.00987	-0.855	0.446	-0.789	0.855
ATCGAAAGGCCGTGAGGTGAGTATACAGAAAGGC	0.424	0.135	-0.0346	-0.0132	-0.426	0.369	0.827	0.177	0.199	-0.0286	-0.822	0.492	0.487	1.17	-0.238	0.0278	-0.0636	0.885	0.0649	1.68
ATCTTTAGGTAACAAGTTCAGTGAAAGAGAGGAC	1.21	1.09	0.889	1.08	1.44	1.41	0.762	1.44	0.49	0.949	2.13	1.75	1.64	1.45	1.33	1.95	1.87	1.32	1.15	1.85
TCTAGTTGGACAAAGGTCACACACTCGAAATGCG	5.55	5.75	3.58	5.38	1.83	6.21	9.82	8.72	9.32	9.4	2.65	5.02	0.884	1.01	4.09	5.7	1.81	6.59	2.98	5.11
CGAACTAGGTCAGCCAGGACAGTGAATACATTGA	1.87	0.875	0.291	0.649	-0.648	3.55	6.1	5.28	2.28	4.35	7.76	7.73	1.49	0.655	1.34	0.744	-0.0382	0.595	0.0532	3.45
TTACCAAGGGGAAGGTCGTTGATCCCTCTGTAGA	0.907	0.734	-0.259	0.976	-0.862	1.38	0.79	2.13	0.461	1.52	-0.147	0.449	-0.647	-0.525	-0.13	0.711	-0.0192	0.899	-0.541	0.811
AATACAGGGTCACTAGGCCAGAGAAGGTACGAAT	5.79	5.03	1.01	3.99	0.795	5.85	7.78	6.43	3.11	5.35	4.07	5.68	1.28	1.34	1.96	3.02	0.776	3.74	0.823	4.2
